Reference: PubChem BioAssay AID1359 (The Scripps Research Institute Molecular Screening Center, 2008)
Where “and” joins values, the source holds several entries; their conditions need not be identical. Equal entries are not always repeated. Out of some 220,000 compounds screened, about 970 (0.44%) were called active. Cut-off read from the data, not from the text of the source: active = activation above about 27%; inactive = the rest. The full list was thinned out, with actives kept by preference.

target: Neuropeptide Y receptor type 2 (Homo sapiens) (UniProt P49146); assay: human Y2 receptor positive modulation or activation – cell-based, primary screen (AID 1359); settings: cells expressing NPY-Y2, potentiator/agonist read-out; at 3.6 µM; active compounds read high;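 note: cells stimulated with NPY near EC25 plus isoproterenol at EC100; 0% = vehicle plus submaximal agonist and 100% = vehicle plus saturating agonist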
Sequence (P49146 whole entry, looked up): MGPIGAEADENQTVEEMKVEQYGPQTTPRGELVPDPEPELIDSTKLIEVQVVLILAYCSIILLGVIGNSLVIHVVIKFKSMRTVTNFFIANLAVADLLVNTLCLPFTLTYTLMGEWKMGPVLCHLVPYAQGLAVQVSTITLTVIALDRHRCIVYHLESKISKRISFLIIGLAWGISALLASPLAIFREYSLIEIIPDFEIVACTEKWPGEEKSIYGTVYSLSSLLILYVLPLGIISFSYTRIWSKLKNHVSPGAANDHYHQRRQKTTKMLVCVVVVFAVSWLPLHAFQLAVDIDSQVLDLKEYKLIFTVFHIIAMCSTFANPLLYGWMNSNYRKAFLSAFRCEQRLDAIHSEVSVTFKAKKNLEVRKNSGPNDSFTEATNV

activation, inactive:
O=C(O)/C=C\C(=O)Nc1ccc(OCc2ccccc2)cc1 -1.76%
CCOc1ccc(S(=O)(=O)N(CC(=O)NCC(F)(F)F)Cc2ccco2)cc1 -4.11%
CC(=O)c1c(C)[nH]c(C(=O)COC(=O)c2cccc(S(=O)(=O)N(C)c3ccccc3)c2)c1C 10.4%
O=C(NCCCN1CCN(Cc2ccccc2)CC1)C1CCN(S(=O)(=O)N2CCCC2)CC1 17.2%
O=C(c1c(Cl)cccc1Cl)N1CCN(c2cccc3[nH]ccc23)CC1 6.12%
Cc1ccc(NS(=O)(=O)c2cccs2)cc1S(=O)(=O)N1CCCCCC1 3.99%
CC(=O)c1c(C)[nH]c(=S)c(C#N)c1-c1ccc(F)cc1 -13.5%
O=C(O)CCC(=O)Nc1nc2ccc([N+](=O)[O-])cc2s1 0.15%
C#CCOCCOCCOCCNc1nc(N2CCN(C(=O)[C@H](Cc3ccc(O)cc3)n3cc(C(N)CC(C)C)nn3)CC2)nc(N2CCN(C(=O)[C@H](CCC(=O)O)n3cc(C(N)[C@H](C)CC)nn3)CC2)n1 (some centres undefined) -9.15%
Cc1ccccc1/[N+]([O-])=C/c1ccncc1 -7.27%
C/C(=C\c1ccco1)CN1CCC(N2CCC(C(=O)N3CCOCC3)CC2)CC1 -15.1%
COc1cc(N2C(=O)c3ccccc3C2=O)c(Cl)cc1C(=O)OCC(=O)N1CCOCC1 -10.6%
CN(C)CCCN(C(=O)COc1ccccc1)c1nc2c(Cl)cccc2s1 -2.96%
Cc1cccc(NC(=O)CN2C(=O)CNC2=O)c1 -5.86%
Cc1nc2ccccc2c(C)c1C(=O)c1ccc(F)cc1 -11.5%
CCN(CC)CC(=O)c1c[nH]c2ccc(OC)cc12 0.4%
CCOC(=O)c1c(C)nc2c(c1C)c(=O)oc1ccccc12 -26.5%
CC(CO)NCC12CC3CC(CC(C3)C1)C2 (centres undefined) 2.65%
Cc1ccc(-c2c[n+](=O)c3c(n2[O-])CCC3)cc1 -8.75%
CCCN(CC(=O)Nc1ccccc1C)C(=O)c1cc(=O)[nH]c2ccccc12 -12.5%
COc1ccccc1N1CCN(C(=O)CSc2ncnc3c2cnn3-c2ccc(C)c(C)c2)CC1 -4.38%
COc1ccc2c(-c3ccccc3)cc(SCC(=O)N(C)C3CCS(=O)(=O)C3)nc2c1 (centres undefined) 6.98%
CC1CCCCC1NC(=O)/C(C#N)=C/C=C/c1ccccc1[N+](=O)[O-] (centres undefined) -5.09%
C1CC1Cc1noc(CN2CCN(CC3CC3)CC2)n1 -4.58%
Cc1cc(C)cc(OCC(=O)NCc2cc(C)nc3ccccc23)c1 -3.92%
COc1ccc(C(=O)NC2(C(F)(F)F)NC(=O)N(CCCc3ccccc3)C2=O)c(OC)c1OC (centres undefined) -6.73%
O=c1cc(N2CCN(Cc3ccccc3)CC2)c(-c2ccccc2)n[nH]1 12.9%
Oc1c(Br)cc(/C=N/NC(=S)NCC2CCCO2)cc1Br (centres undefined) 5.85%
COCC1CCCN(Cc2nc(-c3ccc4c(c3)OCO4)no2)C1 (centres undefined) -10.6%
C#CCOCCOCCOCCNc1nc(N2CCN(C(=O)[C@H](CCC(=O)O)n3cc(C(N)CO)nn3)CC2)nc(N2CCN(C(=O)[C@H](Cc3ccc(O)cc3)n3cc(C(N)[C@H](C)CC)nn3)CC2)n1 (some centres undefined) -0.84%
CSc1ccc(NC(=O)/C=C/C(=O)O)cc1 -0.23%
O=C(NCC(O)c1ccc([N+](=O)[O-])cc1)C1CCCCC1 (centres undefined) -6.08%
CCOC(=O)c1c(NC(=O)C2CCN(S(=O)(=O)c3ccc(Cl)cc3)CC2)sc2c1CCCC2 -5.8%
Cc1c(C(=O)NCCCc2ccccc2)cccc1[N+](=O)[O-] 2.52%
COc1cc([N+](=O)[O-])ccc1NC(=S)N1CCN(c2ccccn2)CC1 -7.19%
COc1cc(NC(=S)NCc2ccc(S(N)(=O)=O)cc2)cc(OC)c1 4.03%
COc1ccc(OCc2cn3c(C)cc(C)nc3n2)cc1 1.94%
O=S(=O)([N-]c1nc2ccccc2nc1-[n+]1ccc(Cc2ccccc2)cc1)c1ccc(Br)s1 -4%
CC(C)OCCCNC(=S)N1CCC(C(=O)c2ccc3c(c2)OCCO3)CC1 -6.61%
CS(=O)(=O)NCc1ccc(C(=O)NCc2ccccc2)cc1 10.7%
COC(=O)c1cc(N2CCNCC2)nc2ccccc12 17%
CC(=O)Nc1ccccc1OC(C)C(=O)N1CCC(C)CC1 (centres undefined) -7.73%
c1cnc(NC2C3CC4CC(C3)CC2C4)nc1 (centres undefined) 2.83%
Cc1oc2cc([N+](=O)[O-])c(O)c([N+](=O)[O-])c2c1C(=O)c1ccc(Br)cc1 8.73%
O=[N+]([O-])c1cccc(C2=NCCS2)c1 5.16%
C=CCSc1nnc(NC(=O)c2ccc(NC(C)=O)cc2)s1 -3.89%
COC(=O)CSc1nc2c(c(C3CC=CCC3)c1C#N)CCC2 (centres undefined) -6.44%
CSCC(=O)N1CCCC(C(=O)c2cc(F)ccc2F)C1 (centres undefined) 0.81%
CCN(C(=O)COC(=O)c1cc(S(=O)(=O)N2CCc3ccccc32)ccc1OC)C1CCS(=O)(=O)C1 (centres undefined) -3.32%
COc1ccc(Cc2n[nH]c(=S)n2NC(=O)Nc2ccc(C)cc2)cc1 7.41%
Cc1ccccc1Nc1c(-c2ccccc2)nc2ncccn12 22.6%
O=C(CN1CCN(Cc2ccccc2)CC1)NC(c1ccccc1)c1ccccc1 -14%
CN(C)S(=O)(=O)c1ccc(NC(=O)COC(=O)Cn2[nH]c(=O)c3ccccc3c2=O)cc1 -2.17%
COc1ccc2c(c1)c1ncn(Cc3ccccn3)c(=O)c1n2C -3.5%
CCOC12CC(C)(C)CC(C)(CC3=C1C(=O)CC(C)(C)C3)C2 (centres undefined) -1.87%
O=C(Nc1ccccc1)N1CCN(C2c3ccccc3-c3ccccc32)CC1 -13.1%
CC(C)(C)n1ncc2c(=O)n(Cc3ccc(Cl)cc3)cnc21 -23.4%
Cc1ccc(S(=O)(=O)/N=C(\N)c2ccc(F)cc2)cc1 9.83%
O=C(CC(=O)Nc1ccc(Cl)c(Cl)c1)N/N=C/c1ccc(O)cc1 7.69%
C=CCn1c(SCc2cccc(F)c2)nc2cc(C(=O)N3CCC(C(N)=O)CC3)ccc2c1=O 8.55%
Cc1nc([N+](=O)[O-])cn1CC(=O)Nc1ccc2c(c1)OCO2 -19.2%
O=C(Nc1ccc(Cl)cn1)c1ccc2c(c1)OCCO2 -8.32%
CCOC(=O)c1[nH]ncc1CN1CCCC(C(=O)c2ccc(OC)cc2C)C1 (centres undefined) 3.33%
CCOc1ccc(NC(=O)c2ccccc2NS(C)(=O)=O)cc1 2.32%
COc1ccc(CN2CCN(Cc3cn(C)nc3-c3ccccc3)CC2CCO)c(C)c1C (centres undefined) -18%
CC(C)(C)CC(C)(C)NCC(O)COCCOc1ccc(Br)cc1 (centres undefined) -6.14%
Cc1ccccc1OCC(O)CN1CCN(c2ccccn2)CC1 (centres undefined) 17.9%
O=c1c2c3c(sc2n(CCN2CCCC2)c(=O)n1Cc1ccccc1)CCCCC3 -17.9%
Cn1c(=O)c(Sc2ccc(Cl)cc2)c(O)c2ccccc21 -8.34%
O=C(Cn1cnc2ccccc2c1=O)NCC1COc2ccccc2O1 (centres undefined) 4.37%
Cc1cccc(OCC(O)CN2CCN(CCN3C(=O)c4cccc5cccc(c45)C3=O)CC2)c1C (centres undefined) 30.4%
C/C=C/C=C/C(=O)OCC(=O)Nc1ccc(Cl)cc1 -15.7%
Cc1ccc(NC(=O)CC(=O)Nc2ccc(C)cc2)cc1 -4.26%
CCOC(=O)N1CCN(C(=O)Cn2cnc3ccccc3c2=O)CC1 2.69%
O=C(c1ccc(F)cc1)n1c(=S)nc2ccccn21 3.79%
C/C(=N\NS(=O)(=O)c1ccc(Br)cc1)c1cccs1 2.42%
CCCCNC(=S)N/N=C1\CCCCc2ccccc21 2.42%
CCOC(=O)c1sc2nc(C)[nH]c(=O)c2c1C -3.44%

activation, active:
Cc1coc2c(O)cc3c(c12)OC1(N2CCCCC2)C(=O)NCCCC31 (centres undefined) 93%
Oc1c(Cl)cc(Cl)c(Cl)c1Cc1c(O)c(Cl)cc(Cl)c1Cl 56.1%
O=C(NC(Nc1nc2ccc([N+](=O)[O-])cc2s1)(C(F)(F)F)C(F)(F)F)c1ccccc1 61.7%
O=C1c2ccccc2C(=O)c2c1cccc2N1CCN(Cc2ccccc2)CC1 48.8%
Cc1cc(C)c(NC(=O)C[N+](C)(C)CC(O)COc2cccc3ccccc23)c(C)c1 (centres undefined) 71.5%
O=C(Nc1cccc(S(=O)(=O)Nc2ccc(Cl)cc2)c1)c1ccc2c(c1)OCCO2 35%
Cc1noc(COc2ccccc2OCC(O)CNC(C)(C)C)n1 (centres undefined) 102%
Cc1cccc(NC(=O)C(C)N2C(=O)C3C4CC(C(Br)C4Br)C3C2=O)c1 (centres undefined) 33.6%
Cc1cccc(C)c1Nc1c(-c2ccccc2O)nc2ncccn12 56.5%
OC(COCC1COc2ccccc2O1)CN1CCN(c2ccc(F)cc2)CC1 (centres undefined) 80.4%
CN(C)c1ccc(CNC2C3CC4CC(C3)CC2C4)cc1 (centres undefined) 31.8%
COc1ccccc1OCCNCC(O)COc1cccc2[nH]c3ccccc3c12 (centres undefined) 99.4% and 97.9%
Cc1ccccc1-n1nnc2c(=O)oc3ccccc3c21 32.7%
CC(=O)c1ccc2c(c1)OCCOCCOc1ccc(C(C)=O)cc1OCCOCCO2 43.3%
Oc1ccc(/C=N/Nc2ccc(C(F)(F)F)cn2)cc1O 28.2%
CC(CCc1ccccc1)NCC(O)c1cccc([N+](=O)[O-])c1 (centres undefined) 87.1%
